Records with an inconclusive call do not appear. Unless noted, calls come from the whole dose curve; as a rule, active = well fitted curve in either direction with a large enough effect (not every such curve was filed as active); inconclusive = small, poorly fitted or top-dose-only effect, or another doubt; inactive = flat fitted curve, though single readings scatter.
Experiments:
[1] = AP1 Signaling Pathway (AID 357); settings: ME-180 AP-1-bla reporter, EGF-induced, beta-lactamase ratio, 5 h; at 17.2 µM (top of the series) unless noted;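 note: ME-180 reporter cells stimulated with EGF at its EC50 level; % is set by controls: 0 for no effect and ±100 for the full control effect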
Outline: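 Read-out was the 460nm/530nm emission ratio (excitation 405nm) after CCF4 loading for 2.5 hours at room temperature. Cells carried an AP-1-driven beta-lactamase reporter, were stimulated with EC50 EGF plus compound for 5 hours, and AC50 values came from titrations.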

[2] = NFAT Signaling Pathway (AID 444); settings: Jurkat NFAT-bla M1, carbachol, beta-lactamase ratio, 5 h; at 17.2 µM (top of the series) unless noted;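 note: carbachol stimulus at about its EC50 of 1 µM final; % is set by controls: 0 for no effect and ±100 for the full control effect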
Outline: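 Jurkat cells with NFAT-driven β-lactamase reporter and co-expressed M1 receptor, stimulated with carbachol (final 1 uM, ~EC50), compound titration, 5 h at 37 °C. CCF4 loaded 1 h at RT; 460/530 nm ratio gave %activity and AC50.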

[3] = Stat Signaling Pathway (AID 446); settings: ME-180 (cervical carcinoma) SIE beta-lactamase reporter, IL-6 stimulated, 5 h; at 17.2 µM (top of the series) unless noted;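 note: ME-180 cervical cancer cells given 40 pM IL-6 alongside compound; SIE-controlled beta-lactamase reporter measured as 460/530 nm FRET emission ratio; % is set by controls: 0 for no effect and ±100 for the full control effect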
Outline: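 Overnight-plated ME-180 cells bearing a STAT Inducible Element beta-lactamase reporter; 5 h co-exposure to compound and 40 pM IL-6; values normalized to 300 pM IL-6 and 125 nM JAK inhibitor controls.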

[4] = molecular target: Glucocorticoid receptor (Homo sapiens) (UniProt P04150); assay: GR-GFP Redistribution (AID 450;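 active = compounds whose dose series gives a full or clear partial fitted curve of increased nuclear translocation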; note: potency is the fitted concentration of half-maximal effect)
Chain of Glucocorticoid receptor (Homo sapiens) (P04150 whole entry, looked up): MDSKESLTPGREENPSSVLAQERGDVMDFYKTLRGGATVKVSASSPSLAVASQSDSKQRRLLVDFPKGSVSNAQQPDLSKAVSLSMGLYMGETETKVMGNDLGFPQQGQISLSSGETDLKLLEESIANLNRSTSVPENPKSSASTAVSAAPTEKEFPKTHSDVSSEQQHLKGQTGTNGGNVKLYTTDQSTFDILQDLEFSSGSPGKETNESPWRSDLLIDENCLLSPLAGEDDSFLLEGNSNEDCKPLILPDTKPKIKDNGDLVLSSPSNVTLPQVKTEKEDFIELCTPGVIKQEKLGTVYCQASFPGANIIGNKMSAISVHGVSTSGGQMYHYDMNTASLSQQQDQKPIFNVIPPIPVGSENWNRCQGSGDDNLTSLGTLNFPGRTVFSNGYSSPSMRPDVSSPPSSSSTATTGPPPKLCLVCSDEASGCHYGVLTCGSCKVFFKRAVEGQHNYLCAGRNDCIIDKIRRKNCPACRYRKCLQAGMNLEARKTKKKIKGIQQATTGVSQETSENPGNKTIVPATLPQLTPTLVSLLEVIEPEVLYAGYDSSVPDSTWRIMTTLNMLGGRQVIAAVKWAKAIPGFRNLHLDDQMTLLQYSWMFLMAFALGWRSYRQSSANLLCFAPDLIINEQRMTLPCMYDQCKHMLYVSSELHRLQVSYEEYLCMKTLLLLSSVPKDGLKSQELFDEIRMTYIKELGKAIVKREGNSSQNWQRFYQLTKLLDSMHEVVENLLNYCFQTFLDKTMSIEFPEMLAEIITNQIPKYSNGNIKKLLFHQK

CCc1ccc(NC(=O)CSC2=C(C#N)C(c3ccco3)C3=C(CCCC3=O)N2)cc1 (centres undefined)
inactive: activity change, negative = inhibition [1] -12.8% | activity change, negative = inhibition [2] -17.6% | activity, negative = inhibition [3] -16.5% | Potency [4] > 20.6 µM

CC(=O)Nc1ccc(Oc2ccc3nc(C)[nH]c3c2)cc1
inactive: activity change, negative = inhibition [1] -4.84% | activity change, negative = inhibition [2] 0.827% | activity, negative = inhibition [3] -5.58% | Potency [4] > 20.6 µM

Cc1cc2ccccc2cc(C)c1=O
inactive: activity change, negative = inhibition [1] 9.45% | activity change, negative = inhibition [2] -28.3% | activity, negative = inhibition [3] -25.4% | Potency [4] > 20.6 µM

COc1cccc(OC)c1-c1nn2c(-c3ccccc3Cl)nnc2s1
inactive: activity change, negative = inhibition [1] -22.5% | activity change, negative = inhibition [2] -8.73% | activity, negative = inhibition [3] -3.22% | Potency [4] > 20.6 µM

C/C(=N\O)C1(C)N(O)C(C)(C)C(c2ccco2)=[N+]1[O-] (centres undefined)
inactive: activity change, negative = inhibition [1] 5.37% | activity change, negative = inhibition [2] 9.27% | activity, negative = inhibition [3] 1.33% | Potency [4] > 20.6 µM

COc1cccc(C(=O)N2CCN(S(=O)(=O)Cc3ccccc3)CC2)c1OC
inactive: activity change, negative = inhibition [1] 8.1% | activity change, negative = inhibition [2] 18.1% | activity, negative = inhibition [3] -3.28% | Potency [4] > 20.6 µM

COc1cccc(Cn2c(NCc3ccco3)nc3c2c(=O)n(C)c(=O)n3C)c1
inactive: activity change, negative = inhibition [1] -11% | activity change, negative = inhibition [2] -5% | activity, negative = inhibition [3] -24.4% | Potency [4] > 20.6 µM

COCCCn1c2nc3ccccc3nc2c2c(=O)n(-c3ccccc3OC)c(C)nc21
inactive: activity change, negative = inhibition [1] -7.38% | activity change, negative = inhibition [2] -8.29% | activity, negative = inhibition [3] 5.28% | Potency [4] > 20.6 µM

CCn1c(SCC(=O)NCc2ccco2)nnc1-c1ccc(N)cc1
inactive: activity change, negative = inhibition [1] 0.344% | activity change, negative = inhibition [2] 16.3% | activity, negative = inhibition [3] -0.962% | Potency [4] > 20.6 µM

Cc1cccc(NC(=O)c2cc(N3CCOCC3)nc3ccccc23)c1
inactive: activity change, negative = inhibition [1] -7.76% | activity change, negative = inhibition [2] 28.7% | activity, negative = inhibition [3] -0.239% | Potency [4] > 20.6 µM

CCOC(=O)c1ccc(CSc2ncn[nH]2)o1
inactive: activity change, negative = inhibition [1] 0.882% | activity change, negative = inhibition [2] -2.95% | activity, negative = inhibition [3] 5.39% | Potency [4] > 20.6 µM

C=CCN(C)CCCNC(=O)/C=N/O
inactive: activity change, negative = inhibition [1] -0.81% | activity change, negative = inhibition [2] 2.2% | activity, negative = inhibition [3] 3.74% | Potency [4] > 20.6 µM

CCCCc1c(C)nn(-c2nnc3c4ccccc4n(C)c3n2)c1C
inactive: activity change, negative = inhibition [1] -21.4% | activity change, negative = inhibition [2] -28.4% | activity, negative = inhibition [3] -8.34% | Potency [4] > 20.6 µM

OCCOCCNc1ncnc2c1cnn2-c1ccccc1
inactive: activity change, negative = inhibition [1] 7% | activity change, negative = inhibition [2] 1.59% | activity, negative = inhibition [3] -1.47% | Potency [4] > 20.6 µM

CC1(C)CC(=O)C(C=N)=C(O)C1
inactive: activity change, negative = inhibition [1] -5.44% | activity change, negative = inhibition [2] 1.7% | activity, negative = inhibition [3] 2.78% | Potency [4] > 20.6 µM

O=c1[nH]cnc2cc(-c3ccccc3)sc12
inactive: activity change, negative = inhibition [1] -9.08% | activity change, negative = inhibition [2] 3.27% | activity, negative = inhibition [3] 9.54% | Potency [4] > 20.6 µM

Nc1nnc(CSc2ccc(Cl)cc2)s1
inactive: activity change, negative = inhibition [1] 18.1% | activity change, negative = inhibition [2] -0.614% | activity, negative = inhibition [3] 2.04% | Potency [4] > 20.6 µM

CCOC(=O)c1c(C(C#N)C#N)cc(C)nc1C
inactive: activity change, negative = inhibition [1] 9.21% | activity change, negative = inhibition [2] -6.15% | activity, negative = inhibition [3] 1.48% | Potency [4] > 20.6 µM

COc1ccc(Nc2nc(Nc3ccc(OC)cc3)nc(-n3[nH]c(=O)c(C)c3C)n2)cc1
inactive: activity change, negative = inhibition [1] 22.4% | activity change, negative = inhibition [2] -1.75% | activity, negative = inhibition [3] 8.62% | Potency [4] > 20.6 µM

C=CCn1c(-c2ccc(OC)c(OC)c2)n[nH]c1=S
inactive: activity change, negative = inhibition [1] 1.93% | activity change, negative = inhibition [2] 9.3% | activity, negative = inhibition [3] -10.7% | Potency [4] > 20.6 µM

C=CCOc1nc2c(c(=O)n(C)c(=O)n2C)n1Cc1ccc(Cl)cc1Cl
inactive: activity change, negative = inhibition [1] 4.26% | activity change, negative = inhibition [2] -9.88% | activity, negative = inhibition [3] -16.6% | Potency [4] > 20.6 µM
